PTAP TSG101 blk = blocks PTAP/TSG101 interaction to inhibit HIV-1 budding; Q99816; Fluorescence polarization, FITC-PTAP peptide / Tsg101 binding; Potency, µM (series often up to 115 µM), for inactives: top-dose activity change, negative = inhibition, usual class: inhibitors; 340,000 tested, under 10 active; AID 493005; active = well fitted inhibition curve with a large enough effect in the main read-out, with a control signal flat, not every such curve was filed as active; inconclusive = small, poorly fitted or top-dose-only effect, or effect the other way, or a change in a side signal; inactive = no such curve, though single readings can be large or run the other way; also: % of control where 0% means no effect
Target sequence (Q99816 whole entry, looked up): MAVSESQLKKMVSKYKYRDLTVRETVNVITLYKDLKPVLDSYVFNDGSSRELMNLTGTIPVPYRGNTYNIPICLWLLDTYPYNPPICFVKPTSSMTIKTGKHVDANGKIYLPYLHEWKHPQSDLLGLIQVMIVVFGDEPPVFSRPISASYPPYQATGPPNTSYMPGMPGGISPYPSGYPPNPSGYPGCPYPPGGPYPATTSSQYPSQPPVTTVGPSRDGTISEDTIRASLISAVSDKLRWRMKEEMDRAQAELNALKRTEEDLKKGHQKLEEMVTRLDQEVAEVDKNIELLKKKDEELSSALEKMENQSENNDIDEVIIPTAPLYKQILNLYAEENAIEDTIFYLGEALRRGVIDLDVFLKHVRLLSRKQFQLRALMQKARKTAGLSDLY
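Steps: Tsg101 binding domain dispensed (10 uM final), compounds pinned in DMSO, FITC-labeled PTAP-motif peptide added (50 nM final); after 20 min binding at room temperature, polarization measured.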
KB-3-1 cytotox = kills parental KB-3-1 adenocarcinoma cells. Potency, µM (titrated, usually from 46.1 µM), actives largely listed as cytotoxic. 400,000 compounds, 1.4% hits. AID 1347075. KB-3-1 viability, CellTiter-Glo ATP luminescence, 72 h; also: % is scaled to controls: 0 for no effect and ±100 for the full control effect; nearly all actives have a fitted effect of over 60% in size
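KB-3-1 cells, DMEM (no phenol red) + 10% FBS; compound by pin transfer, 72 h, 37 °C. Readout: CellTiter-Glo luminescence after 10 min. Data normalized, curve-fitted.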
KB-V1 MDR tox = KB-V1 MDR subline cytotoxicity; KB-V1 MDR cells viability, CellTiter-Glo, 72 h; Potency, µM (highest dose often 46.1 µM), actives largely listed as cytotoxic; 400,000 compounds, 3.4% hits; AID 1347076; also: % is scaled to controls: 0 for no effect and ±100 for the full control effect; nearly all actives have a fitted effect of over 60% in size
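In this primary screen, KB-V1 cells overexpressing P-gp are incubated with library compounds (lowest to highest concentration) for 72 h at 37 degrees C before a luminescent ATP viability read.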
SW480 rerep = DNA re-replication induction in SW480 cells | 340,000 compounds, 1.8% hits | Potency, µM (series often up to 46.1 µM), without a hit: top-dose re-replication activation, usual class: activators | AID 624297 | SW480 DNA re-replication, Hoechst DNA content imaging, 48 h; also: % of control where 0% means no effect; nearly all actives have a fitted effect of over 55% in size
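SW480 cells exposed to compounds for 48 hr at 37 C, 5% CO2, then Hoechst-stained 40 min. Nuclear DNA content imaged by fluorescence scanning (405 nm excitation, 500-530 nm emission); re-replication scored as increased high-intensity nuclei.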
MCF10A rereplic = induces DNA re-replication in MCF 10a normal breast cells; MCF 10A DNA re-replication, Hoechst nuclear intensity, 48 h; Potency, µM (titrated, usually from 46.1 µM), inactives show at the top dose activity, positive = re-replication, most hits filed as activators; 350,000 compounds, 2.9% hits; also: % of control where 0% means no effect; nearly all actives have a fitted effect of over 50% in size
RGS4 inhibitor = blocks human RGS4-accelerated GTP hydrolysis | P49798 | Transcreener GDP fluorescence polarization, RGS4-accelerated GTP hydrolysis | Potency, µM (doses to about 114 µM), without a hit: at the highest dose activity change, negative = inhibition, actives largely listed as inhibitors | 390,000 compounds, 0.039% hits; also: % is scaled to controls: 0 for no effect and ±100 for the full control effect; nearly all actives have a fitted effect of over 75% in size
Target sequence (P49798 whole entry, looked up): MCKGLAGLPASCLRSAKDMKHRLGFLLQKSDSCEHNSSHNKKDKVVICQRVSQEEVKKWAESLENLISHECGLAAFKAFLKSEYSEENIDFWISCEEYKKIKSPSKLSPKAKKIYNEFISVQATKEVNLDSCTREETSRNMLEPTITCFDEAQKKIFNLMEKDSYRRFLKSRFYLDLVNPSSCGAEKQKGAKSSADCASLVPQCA
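MLSMR compounds (23 nl, pin-transferred) preincubated 10 min at room temperature with a 500nM (2x) first reagent, then RGS4 at 900nM (2x) plus Transcreener GDP mix added; fluorescence polarization (620/688 nm) read before and after 90 min at 30 °C.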
* hit, by the source's call; i = inactive; ? = inconclusive; · = not tested or not shown; [ ] = another dose, or the depositor's remark. Compounds with a hit are over-represented: about 6.6% of the library has one in this group of screens. Unless noted, calls follow the shape of the dose curve; as a rule, active = well fitted curve in the direction sought with a large enough effect; inconclusive = small, poorly fitted or top-dose-only effect, or another doubt; inactive = no such curve, though single readings can be large; an effect the other way counts as inactive or inconclusive. Potency is read from the fitted curve at half-maximal effect.

SMILES | PTAP TSG101 blk | KB-3-1 cytotox | KB-V1 MDR tox | SW480 rerep | MCF10A rereplic | RGS4 inhibitor
COc1ccc(OC)c(-c2nn(-c3ccccc3)cc2C(=O)N2CCc3ccccc3C2)c1 | -3.0% | i | i | -14.7% | 9.7% | 1.9%
Nc1ccc(C(=O)OCC(=O)N2c3ccccc3Sc3ccccc32)cc1[N+](=O)[O-] | -3.9% | ? | 6.51µM* | -6.0% | ? | 14.1%
NC(=S)N/N=C/c1ccc(-c2cc(Cl)cc(Cl)c2)o1 | 0.4% | i | ? | -2.7% | 13µM* | -45.3%
O=c1[nH]c(/C=C/c2ccc(Br)cc2)nc2ccccc12 | 3.2% | i | i | -5.9% | ? | -10.7%
COc1ccc(OCC(=O)NNC(=O)C(=O)Nc2cc(OC)ccc2OC)cc1 | -3.9% | i | i | -8.8% | -0.2% | -16.3%
COc1ccc(-c2nnc(SCC(=O)Nc3ncc(C)s3)n2-c2ccccc2)cc1OC | -4.3% | 20.6µM* | ? | 16.4µM* | 13µM* | 0.6%
Cc1cc(C)cc(S(=O)(=O)c2cn(C)c3cc(N4CCN(C)CC4)c(F)cc3c2=O)c1 | -2.2% | i | ? | -9.5% | 23.1µM* | -11.5%
Cc1ccc(NS(=O)(=O)c2ccc(NC(=O)c3ccc(Br)o3)cc2)c(C)c1 | -2.4% | 20.6µM* | 18.4µM* | 4.2% | ? | 8.1%[11.4 µM]
Cc1sc2cc3c(c(C(=O)c4ccccc4)[n+]2c1C)-c1cccc2cccc-3c12 | -0.6% | 7.31µM* | i | ? | 11.6µM* | -32.2%
c1ccc(-c2nc3ccccc3[nH]2)nc1 | -5.5% | i | i | 20.5% | -22.8% | 4.9%
CCOc1ccc(NC(=O)COc2ccc(S(=O)(=O)NC3CCCCC3)cc2)cc1 | · | i | ? | · | · | 2.5%
CCCN1CCN(C(=S)Nc2ccc([N+](=O)[O-])cc2)CC1 | 4.8% | i | 20.6µM* | -10.8% | 18.3% | -29.4%
COc1cccc(CNC(=O)CSc2ncc(S(=O)(=O)c3ccc(C)c(Cl)c3)c(=O)[nH]2)c1 | · | i | i | · | · | -17.5%
CC1(C)CC(=O)c2cc(C(=O)Nc3cccc4ccccc34)c(=O)[nH]c2C1 | · | i | i | · | · | ·
Cc1cc(C)n2nc(SCC(=O)Nc3cccc(C(F)(F)F)c3)nc2n1 | · | ? | 20.6µM* | · | · | 11.5%
CC1(c2cccc(Br)c2)NC(=O)N(CC(=O)NCC2CCCO2)C1=O (stereo unspecified) | -1.3% | i | i | -2.5% | 12.9% | 13.0%
COCCCNC(=S)N/N=C/c1ccc(N(C)C)cc1 | -4.6% | i | i | -79.8% | -32.8% | -10.8%
CCn1c2ccccc2c2cc(NS(=O)(=O)c3ccccc3C)ccc21 | -0.8% | 16.4µM* | ? | ? | ? | -22.4%[11.4 µM]
COC(=O)c1ccccc1OCC(=O)NC1CCCCC1 | · | i | ? | -3.0% | 22.3% | 2.2%
Cc1cc(NC(=O)COC(=O)CCS(=O)(=O)c2ccc(C)c(C)c2)no1 | 0.0% | i | i | -1.1% | -6.6% | -13.0%
CCN(CC)c1ccc(/C=C2\C=Cc3ccccc32)cc1 | · | ? | i | · | · | ·
CCn1ncc(Br)c1C(=O)Nc1ccccc1OC | -0.9% | 13µM* | 11.6µM* | -0.5% | 5.3% | -40.5%
O=C1CCCC2=C1C1(CCCC1)N=C(Nc1nc3cc4ccccc4cc3o1)N2 | · | i | i | · | · | ·
COc1cc(-c2nnc(-c3ccco3)o2)ccc1OCc1ccccc1 | -3.1% | ? | 4.11µM* | 19.3% | 16.4% | 15.0%
COc1ccc(C2C(C(=O)Nc3ccccc3)=C(C)Nc3c(C(=O)Nc4ccccc4)cnn32)cc1 (stereo unspecified) | · | · | · | · | · | 5.8%
SMILES | PTAP TSG101 blk | KB-3-1 cytotox | KB-V1 MDR tox | SW480 rerep | MCF10A rereplic | RGS4 inhibitor
CCOC(=O)c1ccc(NC(=O)c2nc[nH]c2C(=O)N[C@@H](Cc2ccccc2)C(=O)OC(C)(C)C)cc1 | -0.9% | 13µM* | i | ? | -0.8% | -13.6%
CCN1/C(=C/C=C/c2sc3ccccc3[n+]2CC)Sc2ccccc21 | -0.5% | 16.4µM* | ? | -7.9% | -6.0% | -4.9%
Cc1c(C(=O)OCC2CCCO2)[nH]c2c1C(=O)CC(c1ccco1)C2 (stereo unspecified) | 1.2% | 3.26µM* | 4.11µM* | 2.91µM* | 3.66µM* | -1.1%[11.4 µM]
O=[N+]([O-])c1ccc(CN2CCCCCC2)s1 | -2.2% | 23.1µM* | ? | ? | 12.6% | -9.1%
CCn1c(COc2cccc(C)c2C)nnc1SCC(=O)N1CCN(c2ccc(OC)cc2)CC1 | -6.7% | 14.6µM* | 2.31µM* | -6.1% | 2.8% | 2.2%
CN(Cc1ccccc1)C1=CC(=[N+]2CCCCC2)CC(C)(C)C1 | -2.6% | ? | i | 23.9% | ? | 29.3%[56.9 µM]
O=C(C[n+]1cccc2cc(Cl)ccc21)c1ccc(Br)cc1 | · | ? | i | · | · | ·
CC(=O)Nc1cccc(OC2=NS(=O)(=O)c3ccccc32)c1 | · | i | i | · | · | ·
Cc1cc(C)c(/C=C/c2onc(C)c2S(=O)(=O)N2CCC(C(=O)N(C)Cc3ccccc3)CC2)c(C)c1 | · | · | · | · | · | 16.4%
O=C(CCc1nc2ccccc2c(=O)[nH]1)NNC(=O)c1ccc(Cl)cc1 | -2.3% | i | i | -2.1% | -0.4% | 12.7%
CSc1nc(N2CCOCC2)c2c(c1C#N)CC(C)(C)OC2 | -5.5% | ? | 9.2µM* | -7.7% | 3.9% | -6.2%
COc1ccc(-c2nc3cc(C)ccn3c2NC(=O)c2cccc(F)c2)cc1 | · | i | i | · | · | -4.3%
COc1ccc(N2CCn3c2nc2c3c(=O)n(CCCc3ccccc3)c(=O)n2C)c(OC)c1 | -2.2% | ? | 9.2µM* | 0.3% | 9.9% | 20.6%
CC(C)CC(=O)Nc1c(C(=O)N2CCN(c3ccccc3F)CC2)oc2ccccc12 | · | · | · | · | · | -2.3%
Cn1c(=O)n(Cc2ccccc2)c(=O)c2c1nc1n2CCCN1CCc1ccccc1 | 1.7% | i | 2.31µM* | 4.1% | ? | -22.9%
Cc1cccc(/C=N/NC(=O)c2cc(C)nc3ccccc23)n1 | -2.5% | i | ? | -5.2% | 0.0% | 12.3%
c1cc2c(cc1C1CCCCC1)c1c3n2CCN=C3CCC1 | -1.8% | ? | ? | 20.6µM* | 16.4µM* | -13.3%
CCOc1ccccc1C1C(C(=O)Nc2ccccc2)=C(C)Nc2c(C(=O)Nc3ccc(F)cc3)cnn21 (stereo unspecified) | · | i | i | · | · | -7.0%
CCOC(=O)c1ccc2nc(NC(=O)c3ccco3)sc2c1 | -0.7% | i | ? | ? | 20.6µM* | -2.1%[11.4 µM]
CCOC(=O)c1ccccc1NC(=O)c1ccc(F)cc1 | -5.9% | i | i | 4.7% | -11.4% | -0.1%
